# Experimental data as given in ChEMBL document CHEMBL3988442, “University of Dundee, Small-Polar-MMV Screening Library” (2021).
# Screen size: about 48,000 compounds; about 13,000 (27%) showed an effect of 50% or more. The list shows a part of the results.
# System: Wolbachia pipientis
# Experiment: Anti-Wolbachia Cell-Based Screen
# Format: functional
# Set-up: scale not given: in the data most compounds retested in dose-response had high values
# Conditions: 5 µM
row,Structure (SMILES),Percent Effect [%]
1,N#Cc1cccc(S(=O)(=O)NC2CCN(Cc3ccccc3)C2=O)c1 (stereo unspecified),-3.444
2,CN1CC2(CNCCN(C(=O)Nc3ccccc3)C2)CC1=O.O=C(O)C(F)(F)F (stereo unspecified),-22.36
3,Cc1ccc(C(=O)N2CC(=O)N(Cc3cccs3)CC(O)C2)cc1 (stereo unspecified),76.19
4,N#Cc1cccc(NC2CC(=O)N(Cc3ccccc3Cl)C2)n1 (stereo unspecified),-1.238
5,CCOc1cc(CNC(=O)N2CCC(Cc3cnn(C)c3)C2)ccn1 (stereo unspecified),0.1866
6,Cn1ncc2c(N3CCS(=O)(=O)CC3)nc(C3CCCC3)nc21,-3.304
7,CCCN1CCC(CNC(=O)C2(c3ccccc3)CCC2)C1 (stereo unspecified),94.67
8,Cn1ccnc1CN1CCN(Cc2ccncc2)[C@@H]2CS(=O)(=O)C[C@@H]21,120.1
9,N#Cc1ccccc1CN1C[C@@H]2CC[C@H](C1)N(Cc1cscn1)C2=O,-11.1
10,O=C(c1ncccc1O)N1CCN(Cc2ccco2)C(CCO)C1 (stereo unspecified),-8.878
11,O=C(O)c1cc(-c2cccs2)nc2c(Cl)cnn12,80.97
12,COc1ccc(CC(=O)N2CCCC2Cn2cccn2)cc1F (stereo unspecified),2.407
13,CC(C)Oc1cccc(C(=O)C2CCCN(C(=O)c3ccnn3C)C2)c1 (stereo unspecified),-5.247
14,CCOCC(C)(C)NC(=O)Nc1cc(F)ccc1OC,-3.533
15,Cc1nc(-c2ccsc2)ccc1C(=O)NCCC1CCCO1 (stereo unspecified),-16.18
16,Cc1ccc(NS(=O)(=O)c2cnn(Cc3ccccc3)c2)c(C(=O)O)c1,100.3
17,COc1ncnc(N)c1CNCCOc1ccccc1Cl,-0.9521
18,Cc1cc(N[C@H]2CCCC[C@@H]2O)n2nccc2n1,-46.39
19,O=C(OCc1cccs1)c1cccc(C(=O)N2CCCC2)n1,-3.794
20,CCCn1nc2c(cc1=O)CN(Cc1nc(-c3ccoc3)no1)CC2,8.04
21,Cn1nc(C2CC2)c2c1NC(=O)CC2c1cc(CN2CCCC2)cs1 (stereo unspecified),-26.2
22,Cn1cc(C(=O)N2CCCCC2CCc2ccccc2)cn1 (stereo unspecified),-0.576
23,CC(C)CN1C(=O)CO[C@@H]2CN(C(=O)[C@H]3CCCO3)C[C@H]21,-3.768
24,CC(C)c1n[nH]c(C2CN(Cc3ncc[nH]3)CCO2)n1 (stereo unspecified),-3.355
25,COc1ccc(S(=O)(=O)NC(=O)c2c(C)noc2C(C)C)cc1C,-2.008
26,Cc1nn(CC(=O)N2CCN(c3ccccc3F)CC2)c(C)c1Cl,4.996

row,Structure (SMILES),Percent Effect [%]
1,Cc1ncoc1C(=O)N1CC[C@@H](O)[C@@H](O)[C@H](N2CCC(F)(F)CC2)C1,142
2,O=C(c1ccc[nH]1)N1CCN(Cc2ccncc2)c2ncccc2C1,105
3,CCN(CC1CCOC1)C(=O)Nc1ccc(-n2cncn2)nc1 (stereo unspecified),-5.162
4,Oc1cccc(CNC2CCN(CCc3ccncc3)CC2)c1,-20.44
5,O=C(O)c1cccnc1CN1CCOc2ccccc2C1,-4.779
6,CC(O)(CNC(=O)c1cccnc1-n1cccn1)c1ccco1 (stereo unspecified),109
7,CN1CCOC(C(=O)Nc2nc(-c3ccc4c(c3)CCC4)n[nH]2)C1 (stereo unspecified),-12.56
8,Cc1nc(CN2CCCC(Cn3cc(CCO)nn3)C2)c2ccccn12 (stereo unspecified),-4.112
9,Cc1ccc(C(=O)Nc2ccccc2N2CCCC2)n1C,84.28
10,Cc1cnn(CC2CCCN2Cc2cc(=O)n3cc(C)ccc3n2)c1 (stereo unspecified),11.19
11,CC(=O)N1CCCc2cc(NC(=O)NCCc3cnn(C)c3)ccc21,-10.98
12,Cc1nn(C)c(C)c1C1CCCN1C(=O)Cc1cn2ccsc2n1 (stereo unspecified),10.74
13,COc1ccc(CN2CCc3ncnc(C4CCOC4)c3CC2)cc1.O=C(O)C(F)(F)F (stereo unspecified),-16.69
14,O=C(NCC1OCCc2cn(CC3CCOCC3)nc21)c1ccsc1.O=C(O)C(F)(F)F (stereo unspecified),-9.912
15,COc1cccc(-c2cc(NCc3nccn3C)n(C)n2)c1,-16.42
16,Cc1ccc(F)c(OC2(C(=O)O)CCN(C(=O)c3ccccc3)CC2)c1,-18.21
17,Cc1ccccc1CS(=O)(=O)NCCCN1CCCCC1,-4.018
18,CC1CN(Cc2ccccc2Cn2cccn2)CCN1C (stereo unspecified),-6.674
19,Cc1cc(C)cc(C2(C(=O)NCC3CCN(CC(F)(F)F)C3)CC2)c1 (stereo unspecified),144.8
20,Cn1ccnc1CN1CCC2(COCCN(S(=O)(=O)C3CC3)C2)C1 (stereo unspecified),106.3
21,O=C(O)c1ccc(F)c(S(=O)(=O)Nc2ccc(-n3cccn3)c(Cl)c2)c1,-11.53
22,Cc1cc(C)c2c(N3CCN(C(=O)N(C)C)CC3)ncnc2n1,111.7
23,CCc1nnsc1C(=O)N1CCCN(Cc2ccc(F)cc2)CC1,12.06
24,O=C(O)C(F)(F)F.O=C(c1ccsc1)N1C[C@@H]2CCN(c3cccnc3)C[C@@H]2C1,-7.879
25,CN(Cc1ccccc1)C1COC2(CCN(Cc3nccs3)CC2)C1.O=C(O)C(F)(F)F (stereo unspecified),20.92
26,COCCNC(=O)Nc1ccc(CN2CCOC2=O)cc1,-11.28

row,Structure (SMILES),Percent Effect [%]
1,C1CCN(CCOC2CCNCC2)C1,-3.216
2,Cn1ccnc1CN1CCN(CC(=O)NCC(F)(F)F)CC1,1.598
3,COCc1ccccc1NC(=O)NC(C)c1ccc(C)o1 (stereo unspecified),-2.277
4,COc1cc(C(=O)NCCc2cccc(C)c2)on1,-13.11
5,c1cn(CCn2cnnc2)c(-c2cc3n(n2)CCCNC3)n1,-4.741
6,Cc1cn[nH]c1C1COCCN1C(=O)c1ccc2c(c1)CCCC2 (stereo unspecified),108.4
7,COc1ccc(OC)c(C2CCN(C(=O)C3CCOCC3)C2)c1 (stereo unspecified),3.237
8,Oc1ccccc1-c1cc(-c2nc(C3CC3)n[nH]2)[nH]n1,-8.043
9,Cc1ccc2c(c1)OC(C)CN2C(=O)c1c[nH]c(C)cc1=O (stereo unspecified),100.7
10,Cn1ccc(C(=O)NCc2ccc(CN3CCCCC3)cc2)cc1=O,90.87
11,O=C(C1=CCCC1)N1C[C@@H]2COC[C@]2(COCc2ccncc2)C1,94.55
12,CCN1Cc2cc(F)ccc2N(CC(O)C(F)(F)F)CCC1=O (stereo unspecified),105.6
13,CCOCCCNc1nc2c(s1)c(C)nn2C,6.024
14,CCOc1ccc2nc(CN3CCC(CN)C3)ccc2c1 (stereo unspecified),6.34
15,CC(C)(CN1CCCC1)CN1CCC(Cn2cc(C3CC3)nn2)CC1,12.62
16,CC(=O)N1CCN(c2ccccc2CNc2ccc(C)cn2)CC1,1.224
17,CCCNc1ccc(C(=O)NCCc2cccc(Cl)c2)cn1,116.4
18,O[C@@H]1CN(Cc2cc(Cl)cc3cccnc23)C[C@@H]1O,10.63
19,CS(=O)(=O)N1CC[C@]2(C[C@@H](Oc3ccccn3)CO2)C1.O=C(O)C(F)(F)F,-15.23
20,CC(C)c1noc(C(C)N2CCN(Cc3ccsc3)CC2)n1 (stereo unspecified),12.33
21,CCn1cc(S(=O)(=O)N2CCC3(CCCN(CC4CCC4)C3=O)C2)cn1 (stereo unspecified),-1.219
22,Cc1cc(C)c(CNc2cnn(CC(O)CN(C)C)c2)c(C)c1 (stereo unspecified),97.23
23,CC(=O)NCc1nnc2n1CCN(c1ncnc3c(C)csc13)CC2,-2.169
24,COc1ccc2nc(C3CC3)cc(C(=O)NCc3noc(C)n3)c2c1,1.07
25,COCCn1cc(NC(=O)NC(C)c2ccc(Cl)s2)cn1 (stereo unspecified),1.705
26,Cc1cccc(-c2ccc(C(=O)NCC3CCOC3)c(=O)[nH]2)c1 (stereo unspecified),2.342

row,Structure (SMILES),Percent Effect [%]
1,CC(C)NC(=O)[C@H]1C[C@@H]2[C@@H](C1)OCCN2Cc1ccsc1.O=C(O)C(F)(F)F,9.511
2,Cc1ncncc1C(=O)N1CCC(O)(CN(C)Cc2ccc(F)cc2)C1 (stereo unspecified),90.38
3,O=C(NCCNc1ncccn1)Nc1cc(C(F)(F)F)c[nH]c1=O,-3.235
4,CC(C)C(C)NC(=O)CCN1C(=O)CCc2cc(F)ccc21 (stereo unspecified),-7.908
5,CN(Cc1ccccc1-n1cccn1)c1nc(N)nc2c1CCNCC2,7.066
6,COc1ccc(C(C(=O)O)N2CCC(O)(c3cccnc3)CC2)cc1F (stereo unspecified),-17.65
7,Cc1nc(C)n(CC2CCCN(c3ncnc4sccc34)C2)n1 (stereo unspecified),4.886
8,O=S(=O)(c1ccccc1)N1CCOCC(Cc2cccnc2)C1 (stereo unspecified),91.68
9,Cc1ccc(C2CCCCCN2Cc2cn(C)nc2C)cc1 (stereo unspecified),6.787
10,CC(C)CN1CCC2(C1)CN(S(=O)(=O)c1cn(C)cn1)C2.O=C(O)C(F)(F)F.O=C(O)C(F)(F)F,81.89
11,Cc1cc(C)c(-n2cccn2)c(CN2CCOCC(CN(C)C)C2)c1 (stereo unspecified),9.231
12,COc1ccc(COCC(O)CNC(=O)c2cc(C)cc(C)c2)cc1 (stereo unspecified),13.74
13,Cc1cc(N2CCCN(C(=O)Cc3csc(C)n3)CC2)ccn1,-22.63
14,Cc1cc(F)ccc1OC1(C(=O)O)CCN(Cc2cccnc2)CC1,3.989
15,CCC(C(=O)N1CCCN(CCN(C)C)CC1)N1CCCC1=O (stereo unspecified),-2.353
16,CCC(=O)N1CCCCC1c1nc(O)c2c(n1)CN(C(=O)C1CC1)CC2 (stereo unspecified),109.8
17,Cc1cc(S(C)(=O)=O)c(C)c(S(=O)(=O)NC2CCCC2)c1,3.251
18,Cc1nc(C(=O)N2CCN(c3ncccn3)[C@@H]3CS(=O)(=O)C[C@@H]32)cs1,-1.503
19,CC(C)c1nc(N2CCC(N3CCCC(O)C3)CC2)c2cnn(C)c2n1 (stereo unspecified),109.7
20,CN(Cc1ccc(Cl)s1)C(=O)NCCN1CCCCCC1=O,-12.97
21,O=C1CC[C@H]2CN(Cc3ccc(Cl)s3)CC[C@H]2N1CCc1c[nH]cn1,-29.01
22,Cc1ccc(C(=O)NCCS(C)(=O)=O)c(=O)[nH]1,-10.31
23,Cc1c[nH]nc1C1CCCN1Cc1nccn1C.O=CO (stereo unspecified),95.89
